Compound activity deposited in PubChem BioAssay by National Center for Advancing Translational Sciences (NCATS).
An excerpt weighted towards active compounds, which were near 13% of everything screened.
Pf growth 48h: P. falciparum growth inhibition at 48 hours (one generation). P. falciparum luciferase growth in erythrocytes, 48 h. 310,000 tested, 5.9% active. Potency, µM (doses to about 28.7 µM), for the others: top-dose activity change, negative = inhibition, hits mostly inhibitors; note: potency is the fitted concentration of half-maximal effect
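Here the parasites carry a stable luciferase gene and grow inside erythrocytes in Albumax-based RPMI medium with compound for one erythrocytic cycle. Activity is scored as loss of luminescent signal.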
HCMV inh: blocks human cytomegalovirus replication. activity change, negative = inhibition, % at 57.5 µM. HFF cells, HCMV-luciferase reporter, 72 h; active compounds read low. 410,000 tested, 4.5% active; in the data active = activity change below about -60%; inconclusive = no clear call, values can overlap the other calls; inactive = above about -39%
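Luciferase read-out from HCMV-luciferase-infected HFFs (MOI 1 PFU/cell) 72 h post infection at 37C; compounds added after 16 h cell attachment; activity normalized between buffer-only basal and Salinomycin (10uM) inhibitor controls.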
HCV inh: blocks hepatitis C virus | Huh7.5.1 HCVcc-Cre infection, luciferase reporter, 44 h | Potency, µM (titrated, usually from 41.8 µM), inactives show at the highest dose activity change, negative = inhibition, hits mostly inhibitors | 340,000 tested, 3.4% active | AID 651820; note: potency is the fitted concentration of half-maximal effect
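Luciferase read-out (15 sec integration) after a 15 min room-temperature substrate step quantifies HCVcc-Cre infection. Cells, 1,000 per well, had compound added 4 h post-plating, then virus at ~0.5 moi, and were cultured 44 h.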
Pf growth 96h: inhibits malaria parasite growth, 96 h. P. falciparum luciferase reporter growth, 96 h. AID 504834. Potency, µM (titrated, usually from 28.7 µM), without a hit: top-dose activity change, negative = inhibition, usual class: inhibitors. 320,000 tested, 6.9% active; note: potency is the fitted concentration of half-maximal effect
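Cell-based qHTS: luciferase-tagged P. falciparum in erythrocytes (2% hematocrit, 0.05% parasitemia final) incubated with compounds for 96 hours, 37 C, 5% CO2; luciferase detection reagent then added and luminescence measured.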
* hit, by the source's call; u = inconclusive; x = no result given. Unless noted, calls come from the whole dose curve; as a rule, active = well fitted inhibition curve with a large enough effect; inconclusive = small, poorly fitted or top-dose-only effect, or another doubt; inactive = no such curve, though single readings can be large or run the other way. % is set by controls: 0 for no effect and ±100 for the full control effect.

SMILES	Pf growth 48h	HCMV inh	HCV inh	Pf growth 96h
CCC(C)NC(=O)c1ccc2c(Cl)c3c(nc2c1)CCC3 (stereo unspecified)	66%	-24	-8%	6%
COCCC(=O)N1CCc2ccc(NC(=O)c3ccc(C(F)(F)F)cc3)cc2C1	3%	-65*	10µM*	0%
Cc1ccc(NC(=O)c2cc([N+](=O)[O-])ccc2N2CCOCC2)cc1S(=O)(=O)N1CCOCC1	u	10	x	u
CCOc1ccccc1CN1CCNC(=O)C1CC(=O)NCc1nccn1CC (stereo unspecified)	-21%	-67*	-14%	1%
O=C(COc1cc2oc(=O)c3c(c2cc1Cl)CCC3)NCCCN1CCCC1=O	u	-30	-12%	13µM*
CN(C)S(=O)(=O)c1cccc(NC(=O)C(c2ccccc2)c2ccccc2)c1	u	-17	10%	0%
O=C(Nc1nc(-c2ccccn2)cs1)c1cc(Cl)ccc1[N+](=O)[O-]	13µM*	-99*	10µM*	2.3µM*
COc1ccc(CNc2ccc3cc(S(=O)(=O)N4CCCCC4)ccc3n2)cc1	x	-27	x	x
CCC1CSC(Nc2ccc(C(=O)/C=C/c3ccc(OC)c(OC)c3)cc2)=N1 (stereo unspecified)	u	-101*	u	u
Nc1ccc(Sc2cc(Cl)nc(N)n2)cc1	-16%	x	9%	2%
CCCCN(C(=O)c1ccco1)c1nnc(-c2cc(OC)c(OC)c(OC)c2)s1	1.9µM*	6	u	x
C=C(C)c1cccc(C(C)(C)NC(=O)N2CCCC2)c1	-12%	14	10%	13µM*
CC(=O)c1cccc(S(=O)(=O)N2CCCC(c3nc4c(nnn4Cc4cccc(Cl)c4)c(=O)[nH]3)C2)c1 (stereo unspecified)	7.4µM*	30	u	8.3µM*
Cc1ccc(C)c(NC(=O)C(=O)NCCc2c[nH]c3ccccc23)c1	-21%	-11	u	47%
FC(F)(F)c1cc(-c2ccco2)nc(-n2cnc3ccccc32)n1	22%	-10	u	-18%
Cc1noc(NS(=O)(=O)c2ccc(NC(=O)c3ccc(Br)cc3)cc2)c1C	x	2	x	x
O=C(c1c(F)cccc1F)N1CCCC(c2nc(-c3ccc(Cl)cc3)no2)C1 (stereo unspecified)	14%	-16	11µM*	u
COC(=O)c1ccc(NC(=O)C(C)Sc2nc(=O)cc(N)n2CCc2ccccc2)cc1 (stereo unspecified)	x	6	x	x
Cc1ccc(NC(=O)COc2ccc(N(C)S(=O)(=O)c3ccc(F)cc3)cc2)cc1	u	-37	u	10µM*
CC(C)c1ccc(/C=C2\SC(=S)N(CCC(=O)N3CCCCC3CCO)C2=O)cc1 (stereo unspecified)	-13%	-100*	-17%	9.3µM*
Cc1ccc(NC(=O)C(c2ccccc2)N2CCN(CC(=O)NC3CC3)CC2)cc1Cl (stereo unspecified)	5.2µM*	0	-17%	u
CC(C)CCSc1nnc2n(-c3ccccc3)c(=O)c3c4c(sc3n12)CC(C)CC4 (stereo unspecified)	x	-15	x	x
Cc1ccc(NC(=O)Nc2nnc(SCC(=O)N3CCCCC3)s2)cc1	x	-87*	x	x
O=S(=O)(c1ccccc1)c1cnn2c(C(F)(F)F)cc(-c3ccc(F)cc3)nc12	6%	4	-15%	u
CCOc1cccc(N2C(=O)CC(N(CCc3ccc(OC)c(OC)c3)C(=O)CC)C2=O)c1 (stereo unspecified)	0%	2	17%	5.9µM*
CC1(C)Cc2c(c(N3CCOCC3)nc3sc4c(NCc5ccco5)nnnc4c23)CS1	u	-6	u	10%
CCCc1nc2oc3c(NCCN(C)C)ncnc3c2c2c1CCCC2	13µM*	34	u	u
CC(C)(C)OC(=O)NCCCC[C@H](NC(=O)c1nc[nH]c1C(=O)N1CCc2ccccc2C1)C(=O)OC(C)(C)C	u	-27	u	u
O=C(c1ccc(S(=O)(=O)N2CCCCCC2)cc1)N1CCN(c2ccccn2)CC1	13µM*	-13	0%	x
CC1CN(S(=O)(=O)c2cccc(-c3cn4ccccc4n3)c2)CC(C)O1 (stereo unspecified)	u	-86*	u	x
